# Measured values reported in PubChem BioAssay (NCI).
# Where “and” joins values, the source holds several entries; their conditions need not be identical. Equal values may be shown once. This is part of a sample that, as a whole, favours compounds with a hit. Of some 79,000 tested, about 15% had one in any assay. Where a structure was tested more than once in an assay, its records may differ in their call. Calls of active or inactive are those of the source. No stated cut-off is given here; in the data, active means growth inhibition above about 70%; inactive means the rest.
# How the values were obtained:
# [1] = NCI Yeast Anticancer Drug Screen. Data for the rad50 strain (AID 155);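 further: 0% = growth of vehicle-only cultures of the same strain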; conditions: S. cerevisiae rad50 strain growth inhibition; at 50.0 µM; stronger effect = higher value
# Procedure, shortened: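 Yeast carrying a defined DNA repair defect were exposed to test compounds, and growth was compared with vehicle-treated controls to give percent inhibition.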
# [2] = NCI Yeast Anticancer Drug Screen. Data for the mec2-1 strain (AID 157); conditions: S. cerevisiae mec2-1 strain, at 50.0 µM, stronger effect = higher value
# Procedure, shortened: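 Each compound was tested on mec2-1 yeast, a strain altered in DNA damage repair or cell cycle control. Growth inhibition is reported relative to vehicle.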
# [3] = NCI Yeast Anticancer Drug Screen. Data for the sgs1 mgt1 strain (AID 161);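 further: 0% = growth of cultures given vehicle only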; conditions: S. cerevisiae sgs1 mgt1 strain, at 50.0 µM, stronger effect = higher value
# Procedure, shortened: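 Mutant yeast exposed to compound; growth scored against vehicle-only wells.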
# [4] = NCI Yeast Anticancer Drug Screen. Data for the cln2 rad14 strain (AID 165);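 further: 0% = growth equal to vehicle treated cultures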; conditions: S. cerevisiae cln2 rad14 strain, at 50.0 µM, stronger effect = higher value
# Procedure, shortened: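 Test compounds were added to cln2 rad14 yeast cultures; inhibition of growth was then determined by comparison with vehicle treatment.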
# [5] = NCI Yeast Anticancer Drug Screen. Data for the bub3 strain (AID 167); conditions: S. cerevisiae bub3 mutant strain, at 50.0 µM, stronger effect = higher value
# Procedure, shortened: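 Compounds were applied to a genetically altered yeast strain carrying a cell-cycle control defect. Growth inhibition was scored against vehicle-treated controls.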
# [6] = NCI Yeast Anticancer Drug Screen. Data for the mlh1 rad18 strain (AID 175); conditions: S. cerevisiae mlh1 rad18 strain growth inhibition; at 50.0 µM; stronger effect = higher value
# Procedure, shortened: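 Inhibition values reflect reduced growth of mutant yeast versus vehicle-treated controls following compound exposure; the mutations affect DNA damage repair.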
Compound,growth inhibition [1],growth inhibition [2],growth inhibition [3],growth inhibition [4],growth inhibition [5],growth inhibition [6]
NC(Cn1ccc(=O)c(O)c1)C(=O)O (stereo unspecified),9.8% (inactive) and -0.85% (inactive),18.6% (inactive) and 5.7% (inactive),7.35% (inactive) and 21.9% (inactive),13.2% (inactive) and 6.8% (inactive),10.7% (inactive) and 11.4% (inactive),-90.2% (inactive) and 4.3% (inactive)
CC(C)(C)OC(=O)N1CCCC1C(=O)O (stereo unspecified),-2% (inactive) and 4.9% (inactive),-22.3% (inactive) and 2.55% (inactive),3.05% (inactive) and 3.8% (inactive),6.05% (inactive) and -24.8% (inactive),11.6% (inactive) and -5.25% (inactive),2.45% (inactive) and 4.55% (inactive)
CC(=O)OCC(OC(C)=O)C(OC(C)=O)C(OC(C)=O)C(C=NN(C(C)=O)S(=O)(=O)c1ccc(/C=C2\NC(=O)NC2=O)cc1)OC(C)=O (stereo unspecified),2.7% (inactive) and 15.3% (inactive),13.4% (inactive) and 0.65% (inactive),26.6% (inactive) and 11.7% (inactive),24.1% (inactive) and 30.6% (inactive),-5.25% (inactive) and 7.15% (inactive),25.8% (inactive) and 18.2% (inactive)
C/C(=N\NC(N)=O)c1ccc(Cl)cc1,27.9% (inactive) and 9.05% (inactive),10.8% (inactive) and -3.65% (inactive),2% (inactive) and -6.25% (inactive),9.6% (inactive) and -8.65% (inactive),-4.15% (inactive) and 6% (inactive),7.3% (inactive) and 10.7% (inactive)
O=C(Oc1ccc(Br)cc1)c1ccccc1,0.75% (inactive) and 5.6% (inactive),-12.8% (inactive) and -7.05% (inactive),-4.35% (inactive) and -0.05% (inactive),-13.9% (inactive) and -27.1% (inactive),30.9% (inactive) and 13.7% (inactive),-6.1% (inactive) and 29.4% (inactive)
NNS(=O)(=O)c1ccc(Cl)cc1,-3.5% (inactive) and 13.2% (inactive),-19.1% (inactive) and 2.45% (inactive),-5.45% (inactive) and 6.6% (inactive),13.4% (inactive) and -4.4% (inactive),22.9% (inactive) and 9.8% (inactive),-8.3% (inactive) and 7% (inactive)
Nc1ccc2nc[nH]c2c1,-15.3% (inactive) and 18.9% (inactive),-7.6% (inactive) and -4.65% (inactive),-7.55% (inactive) and -18.6% (inactive),14.7% (inactive) and 16.6% (inactive),2.25% (inactive) and -1% (inactive),-0.9% (inactive) and 14.3% (inactive)
O=Nc1ccc(NO)cc1,29.9% (inactive) and 34% (inactive),32.7% (inactive) and 7.45% (inactive),33.5% (inactive) and 20.3% (inactive),-25.2% (inactive) and 22.3% (inactive),3.2% (inactive) and 47.5% (inactive),3.35% (inactive) and 31.6% (inactive)
Cc1ccc(C(O)c2nnc(C(O)c3ccc(C)cc3)nn2)cc1 (stereo unspecified),11.2% (inactive) and 33.9% (inactive),11.6% (inactive) and 29% (inactive),-3.55% (inactive) and 71% (active),9.45% (inactive) and 16.4% (inactive),18.9% (inactive) and 21.2% (inactive),18.8% (inactive) and 40.5% (inactive)
O=C(O)CC(NC(=O)OCc1ccccc1)C(=O)O (stereo unspecified),-30.5% (inactive) and -21.3% (inactive),-16.4% (inactive) and 9.65% (inactive),-6.2% (inactive) and 0.8% (inactive),16.5% (inactive) and -33.6% (inactive),1.55% (inactive) and 4.65% (inactive),-8.75% (inactive) and -16.1% (inactive)
CC(O)COc1ccc(C2CCCCC2)cc1 (stereo unspecified),27.9% (inactive) and 8% (inactive),10.4% (inactive) and -21.6% (inactive),7.3% (inactive) and 16.4% (inactive),-10.2% (inactive) and -25.9% (inactive),-2.55% (inactive) and -5.5% (inactive),-11.6% (inactive) and 13% (inactive)
OCCN1CCNCC1,4.4% (inactive) and -9.55% (inactive),-0.5% (inactive) and -14.3% (inactive),4.95% (inactive) and -17.8% (inactive),8.3% (inactive) and -15.8% (inactive),-23.5% (inactive) and 13.4% (inactive),1.75% (inactive) and -19.2% (inactive)
CCOc1ccc(C(C)=O)cc1,10.7% (inactive) and -0.6% (inactive),5.25% (inactive) and 3.75% (inactive),5.85% (inactive) and 3.85% (inactive),10.9% (inactive) and 1.45% (inactive),5.5% (inactive) and 3.65% (inactive),-2.05% (inactive) and -7.45% (inactive)
NC(=O)Nc1ccc(Cl)cc1,-17.2% (inactive) and 22.5% (inactive),-11.8% (inactive) and -9.35% (inactive),-24.8% (inactive) and -5% (inactive),-17.9% (inactive) and -12.5% (inactive),-4.2% (inactive) and -17.1% (inactive),-10.9% (inactive) and 15.4% (inactive)
CN(C)c1ccc(/C=C2\c3ccccc3-c3ccc([N+](=O)[O-])cc32)cc1,20.9% (inactive) and 6.65% (inactive),-9.8% (inactive) and -6.75% (inactive),-21.1% (inactive) and -11% (inactive),-27.2% (inactive) and -8.2% (inactive),-19.6% (inactive) and 4.45% (inactive),-4.35% (inactive) and 8% (inactive)
CC(C)CC(CC(C)C)=NNc1ccc([N+](=O)[O-])cc1[N+](=O)[O-],-12.9% (inactive) and -0.9% (inactive),6.5% (inactive) and -18.6% (inactive),-10% (inactive) and -6.9% (inactive),-33.3% (inactive) and 19.9% (inactive),12.3% (inactive) and -10.9% (inactive),-13.9% (inactive) and 19.4% (inactive)
CC1(C)Cc2[nH]c3ccccc3c2C(C)(C)N1,-35% (inactive) and 6.55% (inactive),-16.4% (inactive) and 23.3% (inactive),-6.35% (inactive) and 14.5% (inactive),-64% (inactive) and -6.15% (inactive),-4.5% (inactive) and 12.5% (inactive),3.8% (inactive) and 10.5% (inactive)
CC(=O)OC(COC(=O)c1ccccc1)C(OC(C)=O)C(OC(C)=O)C(COC(=O)c1ccccc1)OC(C)=O (stereo unspecified),3.7% (inactive) and 3.5% (inactive),-7.8% (inactive) and 2.5% (inactive),-7.65% (inactive) and -9.85% (inactive),-18.9% (inactive) and -21.4% (inactive),-3.3% (inactive) and -2.7% (inactive),5.45% (inactive) and 17% (inactive)
CC1(C)CC(=O)CC(=O)C1,25.2% (inactive) and 10.2% (inactive),12.8% (inactive) and 3.15% (inactive),-9.3% (inactive) and 4.6% (inactive),18.8% (inactive) and 0.85% (inactive),2.55% (inactive) and 6.75% (inactive),18.6% (inactive) and 6.8% (inactive)
Nc1ccc(O)c2c1C(=O)c1c(O)ccc(N)c1C2=O,59.8% (inactive) and 13.4% (inactive),11.4% (inactive) and -13.4% (inactive),16.4% (inactive) and -0.55% (inactive),-16.1% (inactive) and -0.65% (inactive),43.2% (inactive) and 8.25% (inactive),42.1% (inactive) and 11.8% (inactive)
OC1CCN2Cc3ccccc3N=C12 (stereo unspecified),3.1% (inactive) and 22.2% (inactive),-0.3% (inactive) and 21.7% (inactive),17.4% (inactive) and -5.9% (inactive),4.5% (inactive) and 15.8% (inactive),-3.05% (inactive) and 13.4% (inactive),-2% (inactive) and -16.8% (inactive)
